These results are taken from PubChem BioAssay.

Test [1] can be described thus: antimalarial activity against Dd2 strain (AID 2302;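 active = growth inhibition above 50% at the single 2 µM test dose, taken to imply half-maximal potency below 2 µM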;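 note: 0% = DMSO untreated growth and 100% = chloroquine plus artemisinin killed control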). Particulars: P. falciparum Dd2 in RBCs, LDH growth readout, 72 h; at 2 µM; hits give high values.
A short description of test [2]: human hepatoma cell viability loss – ATP luminescence, cytotoxicity control for P. falciparum antimalarial project, primary screen (AID 2303;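 active = inhibition above 50%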;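 note: 0% = DMSO wells and 100% = digitonin-killed cells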). Conditions: HepG2 viability, 24-48 h, at 10 µM, hits give high values.
Test [3] has as its target L-lactate dehydrogenase (Plasmodium falciparum (isolate CDC / Honduras)) (UniProt Q27743). Kind of test: PfLDH activity inhibition – cell lysate, 3D7 strain, counter-screen for P. falciparum growth inhibition project (AID 2304).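 Note: 0% = vehicle and 100% = reference inhibitor.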 Conditions: P. falciparum 3D7 crude extract, LDH APAD/NBT absorbance; at 2 µM; hits give high values.
The nature of test [4]: inhibition of 3D7 malaria parasite growth – strain 3D7 (AID 2306).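 Note: 0% = DMSO wells and 100% = chloroquine plus artemisinin control wells.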 Particulars: P. falciparum 3D7 erythrocytic growth, LDH absorbance, 72 h; at 2 µM; hits give high values.
Test [5] has as its target Calcium-dependent protein kinase 1 (Plasmodium falciparum (isolate 3D7)) (UniProt P62344). Kind of test: PfCDPK1 kinase inhibitors, biochemical, TCAMS library (AID 1159585; cut-off not given, nearly all actives have IC50 up to about 0.98 µM;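 note: inhibitors leave more ATP so luminescence rises with inhibition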). Particulars: recombinant PfCDPK1, Kinase-Glo ATP depletion luminescence.
Test [6] deals with Plasmodium falciparum protein kinase 6 (PK6, PF3D7_1337100) (UniProt Q8IDW1). As to the kind of experiment: PfPK6 kinase inhibitors, biochemical, TCAMS library (AID 1159586). Particulars: recombinant PfPK6, Kinase-Glo ATP depletion luminescence.
Chain of Plasmodium falciparum protein kinase 6 (PK6, PF3D7_1337100) (Q8IDW1 1-305): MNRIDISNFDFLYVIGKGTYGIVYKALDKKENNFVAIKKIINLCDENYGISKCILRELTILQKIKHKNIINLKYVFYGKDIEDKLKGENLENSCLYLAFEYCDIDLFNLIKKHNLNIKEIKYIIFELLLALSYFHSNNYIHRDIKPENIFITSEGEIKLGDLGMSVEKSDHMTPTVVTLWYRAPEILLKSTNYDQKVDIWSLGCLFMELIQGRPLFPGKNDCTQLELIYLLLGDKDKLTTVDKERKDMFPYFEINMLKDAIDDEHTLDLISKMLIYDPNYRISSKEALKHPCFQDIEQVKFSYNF
The target of test [7] is Protein kinase 7 (PK7), Plasmodium falciparum 3D7 (PF3D7_0213400) (UniProt Q7YTF7). Kind of test: inhibition of Plasmodium PK7 catalytic activity – biochemical, TCAMS antimalarial set, Kinase-Glo luminescence (AID 1159587). Particulars: recombinant PfPK7, Kinase-Glo ATP depletion luminescence.
Chain of Protein kinase 7 (PK7), Plasmodium falciparum 3D7 (PF3D7_0213400) (Q7YTF7 1-343): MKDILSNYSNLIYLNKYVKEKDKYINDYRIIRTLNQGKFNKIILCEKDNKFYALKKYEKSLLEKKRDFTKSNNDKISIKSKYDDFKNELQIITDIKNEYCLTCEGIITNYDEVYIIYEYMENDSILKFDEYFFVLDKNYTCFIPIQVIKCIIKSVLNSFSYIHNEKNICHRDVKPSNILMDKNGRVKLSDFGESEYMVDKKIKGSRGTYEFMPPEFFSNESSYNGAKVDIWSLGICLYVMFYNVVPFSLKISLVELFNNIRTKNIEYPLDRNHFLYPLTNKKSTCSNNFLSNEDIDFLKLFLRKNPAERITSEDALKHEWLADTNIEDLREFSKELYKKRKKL
Test [8] addresses Calcium-dependent protein kinase 4 (Plasmodium falciparum (isolate 3D7)) (UniProt Q8IBS5). Kind of test: PfCDPK4 kinase inhibitors, biochemical, TCAMS library (AID 1159588; cut-off not given, nearly all actives have IC50 up to about 0.91 µM). Conditions: recombinant PfCDPK4, Kinase-Glo ATP depletion luminescence.

Unmarked numbers belong to inactive results. For some of these results: Measured potencies and affinities stand elsewhere. Calls of active or inactive are those of the source. Unless noted, the rule behind the calls is not given here.

Chain of Calcium-dependent protein kinase 1 (Plasmodium falciparum (isolate 3D7)) (P62344 whole entry, looked up): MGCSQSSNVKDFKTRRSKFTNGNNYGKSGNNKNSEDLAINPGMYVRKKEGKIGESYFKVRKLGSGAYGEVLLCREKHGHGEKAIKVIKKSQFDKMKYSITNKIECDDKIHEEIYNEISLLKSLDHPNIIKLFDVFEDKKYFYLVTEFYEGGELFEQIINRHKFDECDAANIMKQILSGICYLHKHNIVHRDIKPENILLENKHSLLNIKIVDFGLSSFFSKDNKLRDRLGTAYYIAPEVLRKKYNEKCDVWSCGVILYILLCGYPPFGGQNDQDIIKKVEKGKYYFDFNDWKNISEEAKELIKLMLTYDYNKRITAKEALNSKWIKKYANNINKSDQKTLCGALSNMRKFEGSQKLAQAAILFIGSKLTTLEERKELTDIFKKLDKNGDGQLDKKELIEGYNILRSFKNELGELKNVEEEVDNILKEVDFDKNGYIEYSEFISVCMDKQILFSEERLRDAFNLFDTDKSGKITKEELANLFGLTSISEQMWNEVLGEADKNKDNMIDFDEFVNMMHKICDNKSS
Chain of L-lactate dehydrogenase (Plasmodium falciparum (isolate CDC / Honduras)) (Q27743 whole entry, looked up): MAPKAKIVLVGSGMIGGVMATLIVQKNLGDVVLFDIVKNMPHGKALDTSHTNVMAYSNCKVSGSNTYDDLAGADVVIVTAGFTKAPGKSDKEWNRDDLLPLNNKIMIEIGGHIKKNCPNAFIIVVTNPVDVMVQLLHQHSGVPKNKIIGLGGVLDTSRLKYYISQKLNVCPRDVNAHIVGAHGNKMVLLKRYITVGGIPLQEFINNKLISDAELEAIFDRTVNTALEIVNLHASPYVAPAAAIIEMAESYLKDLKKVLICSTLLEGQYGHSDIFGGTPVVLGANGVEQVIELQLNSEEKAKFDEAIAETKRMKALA
Chain of Calcium-dependent protein kinase 4 (Plasmodium falciparum (isolate 3D7)) (Q8IBS5 whole entry, looked up): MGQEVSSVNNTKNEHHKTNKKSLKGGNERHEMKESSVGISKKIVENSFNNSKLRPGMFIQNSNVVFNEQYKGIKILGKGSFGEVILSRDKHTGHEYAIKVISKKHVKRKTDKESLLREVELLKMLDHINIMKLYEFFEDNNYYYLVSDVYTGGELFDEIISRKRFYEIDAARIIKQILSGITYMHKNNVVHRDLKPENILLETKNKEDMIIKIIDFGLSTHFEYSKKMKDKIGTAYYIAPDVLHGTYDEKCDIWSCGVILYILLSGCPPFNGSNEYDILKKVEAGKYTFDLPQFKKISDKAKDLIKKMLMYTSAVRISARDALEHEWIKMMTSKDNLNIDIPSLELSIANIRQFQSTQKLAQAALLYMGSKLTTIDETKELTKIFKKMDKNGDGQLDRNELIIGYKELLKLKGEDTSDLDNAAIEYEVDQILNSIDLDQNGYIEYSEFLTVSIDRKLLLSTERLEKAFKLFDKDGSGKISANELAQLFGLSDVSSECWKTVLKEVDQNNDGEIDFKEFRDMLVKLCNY

Turning to `COc1ccc(N2CCN(CCCCNC(=O)c3ccc(NC(=O)c4ccc(Cl)cc4)cc3)CC2)c(C)c1`, the growth inhibition in test [1] is 51% (active); in test [4], 100% (active). Further, the values for the inhibition in test [2] and in test [3] were 42% and 0%, respectively. For the same compound, the outcome in test [5], in test [6], in test [7] and in test [8] was inactive.

Consider `Cc1nc(N)nc(N)c1-c1ccc(Cl)cc1`, for which the growth inhibition was 0% in test [1] and 96% (active) in test [4]. Also, the inhibition was 15% in test [2] and -4% in test [3]. Besides, the result in test [5], in test [6], in test [7] and in test [8] was inactive.

As to `CNc1ccc(CNCc2cccc(-c3ccc(-c4nc5c(C)cccc5[nH]4)s3)c2)cc1`, the growth inhibition was 88% (active) in test [1] and 101% (active) in test [4]. In addition, the inhibition is 23% in test [2] and -2% in test [3]. In addition, the result in test [5], in test [6], in test [7] and in test [8] was inactive.

Turning to `CN(C)CC1CCCN1Cc1ccccc1-c1cnn(C)c(=O)c1Oc1ccccc1F` (stereo not given), the growth inhibition in test [1] is 27%; in test [4], 95% (active). For the same compound, the inhibition in test [2] was 18%; in test [3] it was -1%. Besides, the outcome in test [5], in test [6], in test [7] and in test [8] was inactive.

With `COc1ccc2nccc([C@@H](O)CN3CCC(NC(=O)C(=O)c4c[nH]c5c(C)cccc45)CC3)c2c1`, the values for the growth inhibition in test [1] and in test [4] were 94% (active) and 102% (active), respectively. The inhibition in test [2] is 17%; in test [3] it was -3%. In addition, the outcome in test [5], in test [6], in test [7] and in test [8] was inactive.

With `CCCCCCCCCCS(=O)(=O)N[C@H](COCc1cccc(Oc2ccccc2)c1)COP(=O)(O)OC`, the growth inhibition in test [1] is -3%; in test [4], 87% (active). Moreover, the inhibition is -1% in test [2] and -8% in test [3]. For the same compound, the result in test [5], in test [6], in test [7] and in test [8] was inactive.

`COc1ccc(C(=O)NC(Nc2ccc([N+](=O)[O-])cc2)C(Cl)(Cl)Cl)cc1` (stereo not given): the growth inhibition is 83% (active) in test [1] and 95% (active) in test [4]. Further, the inhibition in test [2] was 15%; in test [3], 1%. In addition, the result in test [5], in test [6], in test [7] and in test [8] was inactive.

`CCCCCCCN1CC[C@H](CC(=O)Nc2ccnc3ccc(OC)cc23)[C@@H](CC)C1`: the values for the growth inhibition in test [1] and in test [4] were 75% (active) and 101% (active), respectively. The inhibition in test [2] is 14%; in test [3], -4%. For the same compound, the result in test [5], in test [6], in test [7] and in test [8] was inactive.

On to `Cc1cc2nc(-c3ccc(OCC(=O)NCc4cccc(C(F)(F)F)c4)cc3)[nH]c2cc1C`, for which the growth inhibition in test [1] was 1%; in test [4], 94% (active). Moreover, the inhibition was 4% in test [2] and -4% in test [3]. Also, the result in test [5], in test [6], in test [7] and in test [8] was inactive.

In the case of `O[C@@H](c1ccccc1)[C@@H]1CN(Cc2ccccc2)CC[C@@]1(O)c1ccccc1`, the growth inhibition was 82% (active) in test [1] and 91% (active) in test [4]. Also, the inhibition in test [2] was 4%; in test [3], -2%. The outcome in test [5], in test [6], in test [7] and in test [8] was inactive.

Turning to `O=C(Nc1cccc(C(F)(F)F)c1)NC1CCN(c2ccnc3cc(Cl)ccc23)C1` (stereo not given), the growth inhibition in test [1] is 89% (active); in test [4], 101% (active). The values for the inhibition in test [2] and in test [3] were 18% and 6%, respectively. The result in test [5], in test [6], in test [7] and in test [8] was inactive.

Regarding `CCc1ccc(NC(=O)c2ccc(CN3CCCN(Cc4cccc(O)c4)CC3)cc2)cc1`, the growth inhibition is 55% (active) in test [1] and 100% (active) in test [4]. Besides, the figures for the inhibition in test [2] and in test [3] were 51% (active) and 0%, respectively. For the same compound, the outcome in test [5], in test [6], in test [7] and in test [8] was inactive.

Take `Cc1sc(NC(=O)c2ccc([N+](=O)[O-])cc2Cl)c(C(N)=O)c1C`: the growth inhibition is 2% in test [1] and 94% (active) in test [4]. Further, the inhibition is 2% in test [2] and 1% in test [3]. The result in test [5], in test [6], in test [7] and in test [8] was inactive.

With `Cc1cc(N[C@@H](Cc2ccccc2)C(=O)Nc2ccccc2)nc(NCC2CCCCC2)n1`, the growth inhibition in test [1] was 55% (active); in test [4] it was 98% (active). Also, the inhibition in test [2] is 12%; in test [3], 1%. Further, the outcome in test [5], in test [6], in test [7] and in test [8] was inactive.

With `O=C(Nc1cccc(C(F)(F)F)c1)c1ccc(S(=O)(=O)NC2CCN(CC3CCCCC3)CC2)cc1`, the growth inhibition is -3% in test [1] and 83% (active) in test [4]. Also, the inhibition is 25% in test [2] and 0% in test [3]. Moreover, the result in test [5], in test [6], in test [7] and in test [8] was inactive.

Take `CCN(CC)CCN(Cc1ccc(-c2ccc(C(F)(F)F)cc2)cc1)C(=O)Cn1c(CCc2ccc(F)c(F)c2F)nc(=O)c2ccc(F)cc21`: the growth inhibition in test [1] is 46%; in test [4], 98% (active). The values for the inhibition in test [2] and in test [3] were 19% and -1%, respectively. The result in test [5], in test [6], in test [7] and in test [8] was inactive.

On to `CCN(CC)C(C)(C)CN(Cc1ccc(-c2ccc(C(F)(F)F)cc2)cc1)C(=O)Cn1c(CCc2cccc(F)c2F)nc(=O)c2ccccc21`, for which the growth inhibition in test [1] was 79% (active); in test [4], 91% (active). The inhibition was 53% (active) in test [2] and -2% in test [3]. Moreover, the outcome in test [5], in test [6], in test [7] and in test [8] was inactive.

`CCC(CC)OC(=O)C(C)c1cccc(C(=O)c2ccccc2)c1` (stereo not given): the growth inhibition in test [1] is 0%; in test [4], 93% (active). For the same compound, the results for the inhibition in test [2] and in test [3] were -8% and 6%, respectively. In addition, the outcome in test [5], in test [6], in test [7] and in test [8] was inactive.

As for `Cc1c(C)c2c(c(C)c1O)CCC(C)(CCC(=O)O)O2` (stereo not given), the values for the growth inhibition in test [1] and in test [4] were -4% and 96% (active), respectively. Besides, the figures for the inhibition in test [2] and in test [3] were 8% and 0%, respectively. In addition, the result in test [5], in test [6], in test [7] and in test [8] was inactive.

`Cn1c(NC(=O)C2CCC(CNC(=O)c3ccc(O)c(-c4cccc([N+](=O)[O-])c4)c3)CC2)nc2ccccc21` (stereo not given): the growth inhibition in test [1] was 97% (active); in test [4], 95% (active). Moreover, the inhibition was 6% in test [2] and -5% in test [3]. The outcome in test [5], in test [6], in test [7] and in test [8] was inactive.
